Luciferase inh – inhibitors of firefly (Photinus pyralis) luciferase; AID 1347043; Potency, µM (doses to about 115 µM), hits mostly inhibitors; actives 2.5% (n = 76,000); P08659; purified P. pyralis luciferase, luminescence, biochemical; further: nearly all actives have a fitted effect of over 65% in size
Target sequence (P08659 whole entry, looked up): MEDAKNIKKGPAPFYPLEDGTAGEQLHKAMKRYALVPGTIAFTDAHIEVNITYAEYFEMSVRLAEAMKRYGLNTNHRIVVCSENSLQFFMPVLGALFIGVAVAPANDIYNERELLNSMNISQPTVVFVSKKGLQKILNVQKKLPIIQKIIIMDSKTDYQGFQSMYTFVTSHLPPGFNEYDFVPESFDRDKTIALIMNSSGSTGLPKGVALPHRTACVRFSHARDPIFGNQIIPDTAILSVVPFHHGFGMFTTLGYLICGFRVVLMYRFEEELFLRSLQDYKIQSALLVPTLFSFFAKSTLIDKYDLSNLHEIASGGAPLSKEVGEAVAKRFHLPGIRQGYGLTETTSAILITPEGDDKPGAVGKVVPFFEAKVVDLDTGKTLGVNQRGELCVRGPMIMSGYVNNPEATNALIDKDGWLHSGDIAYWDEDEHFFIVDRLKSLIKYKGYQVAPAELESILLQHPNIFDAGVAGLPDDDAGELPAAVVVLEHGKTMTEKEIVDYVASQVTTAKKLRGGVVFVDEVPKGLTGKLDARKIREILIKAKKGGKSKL
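Purified P. pyralis luciferase (10nM final) in 50mM Tris acetate pH 7.5, 10mM Mg acetate, 0.01% Tween-20, 0.05% BSA with 10uM D-luciferin and 10uM ATP. Compounds titrated qHTS. Luminescence imaged on CCD.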
3T3 cytotox – cytotoxic compounds in NIH 3T3 cells. NIH 3T3 viability, CellTiter-Glo ATP luminescence, 48-72 h. Potency, µM (top dose mostly 96.7 µM), for inactives: at the highest dose activity change, negative = cytotoxicity, actives largely listed as inhibitors. actives 4.3% (n = 94,000). AID 1345082; further: nearly all actives have a fitted effect of over 55% in size
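Cytotoxicity was measured by CellTiter-Glo ATP luminescence after 48 or 72 h compound exposure at 37 °C. Mouse NIH 3T3 fibroblasts were seeded at 400 cells/well and dosed by 23 nL pin transfer.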
HEK293 tox – cytotoxic compounds in HEK 293 cells; HEK 293 viability, ATP luminescence (CellTiter-Glo), 48-72 h; actives 6.6% (n = 94,000); AID 1345083; Potency, µM (series often up to 115 µM), inactives show at the highest dose activity change, negative = cytotoxicity, hits mostly inhibitors; further: nearly all actives have a fitted effect of over 60% in size
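qHTS cytotoxicity; HEK 293, 250 cells/well; compound pinned; 48 or 72 hr, 37 degree Celsius, 5% CO2, 95% humidity; CellTiter-Glo, 10 min RT; luminescence (ATP).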
NPR1 antag – blocks ANP-stimulated signaling of human Npr1 receptor | P16066 | HEK293 hNpr1 GloSensor cGMP, ANP-stimulated luminescence | Potency, µM (top dose mostly 46.3 µM), for inactives: top-dose activity change, negative = inhibition, most hits filed as inhibitors | actives 1.6% (n = 76,000); calls by dose curve; further: nearly all actives have a fitted effect of over 60% in size
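HEK293 cells stably expressing human Npr1 and cGMP GloSensor pGS-40F, loaded 2 h with 2% GloSensor reagent, given compound 30 min at room temperature. Luminescence read before and 20 min after 0.1 nM hNppA.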
The depositor's hits bear a star; i = inactive; ? = inconclusive; . = no result shown; [ ] = remark or other dose. This is a sample that favours compounds with a hit; in the whole collection about 11% have one here. Unless noted, the call rests on the fitted dose curve; in most records, active means well fitted curve in the direction sought with a large enough effect; inconclusive means small, poorly fitted or top-dose-only effect, or another doubt; inactive means no such curve, though single readings can be large; an effect the other way counts as inactive or inconclusive. On the % scale 0 is the no-effect control and ±100 the full control effect; potency means the concentration at half of the fitted maximal effect.

SMILES	Luciferase inh	3T3 cytotox	HEK293 tox	NPR1 antag
c1ccc(-c2noc(-c3cncnc3NC3CCc4ccccc43)n2)cc1 (stereo not drawn)	i	-2%	-2%	0%
O=C(NCCc1ccc(F)cc1)C1CCN(c2nccc(Nc3ccccc3F)n2)CC1	.	?	28µM*	.
COc1ccccc1Nc1ccnc(N2CCCC(C(=O)NCc3cccc(Cl)c3)C2)n1 (stereo not drawn)	.	13µM*	?	.
CN(c1ccccc1)c1ccc2c(n1)CN(Cc1ccccc1)C(=O)CO2	50µM*	79µM*	89µM*	?
Cn1ncc2c(C(=O)N3CCC(C#N)CC3)cc(-c3ccc(Cl)nc3)nc21	.	-4%	-3%	.
COc1ccccc1C(CC(=O)NCCc1ccccc1)c1c[nH]c2ccccc12 (stereo not drawn)	?	40µM*	?	-5%
CN1CCCCCC(O)c2cc(C(=O)Nc3cccc(OC(F)(F)F)c3)ccc21 (stereo not drawn)	i	28µM*	25µM*	?
C#CCNC(=O)c1cc(-c2cccc(C(F)(F)F)c2)c2cccn2n1	.	50µM*	?	.
O=C(C1CCC1)N1CCCC(n2cc(-c3nc(-c4ccccc4)no3)nn2)C1 (stereo not drawn)	40µM*	?	?	?
COc1ccc(C(=O)Nc2ccc(-c3noc([C@@H]4CCCN4Cc4ccc(Cl)cc4)n3)cn2)cc1	i	?	?	?
Cc1ccccc1-c1nc(N2CCOCC2)cc2c1CN(Cc1cnn(C)c1)C2=O	i	?	?	0%[70.6 µM]
CN(C)CC1(O)CCCN(Cc2ccc(Oc3ccc(Cl)cc3)cc2)C1 (stereo not drawn)	i	22µM*	?	-6%
CC(=O)N1CCC(N2CC[C@@H](CO)N(C)c3ncccc3C2)CC1	i	45µM*	?	6%[70.6 µM]
Cn1cc(-c2cnc3[nH]cc(CC(=O)Nc4ccc(N5CCOCC5)cc4)c3c2)cn1	i	-1%[138 µM]	?	5%[70.6 µM]
CC1(C(=O)NCc2cccc(F)c2)COCc2cnc(Nc3ccccc3)nc21 (stereo not drawn)	i	?	89µM*	-25%[70.6 µM]
CCCN(C)c1nccnc1OC1CCN(C(=O)c2cccc(OC)c2OC)C1 (stereo not drawn)	32µM*	?	?	-15%
COc1ccccc1CNC(=O)c1cc(-c2ccccc2F)nc2c1cnn2C	.	25µM*	?	.
Cn1c(CN2CCOC[C@H]2c2ncc(-c3ccc(Cl)s3)[nH]2)nc2ccccc21	i	89µM*	?	?
CCc1ccc(Cn2nc(C3CC3)nc2-c2cnn(C)c2)cc1	?	?	?	4%
CC(C)c1ccc(C(=O)N2CCC(Oc3ccc(C(=O)N(C)C)cn3)CC2)cc1	i	-21%	?	-13%
O=C(c1cccc(O)c1)N1CC(CNc2ccccc2)C2(C1)CN(c1ccccc1)C2 (stereo not drawn)	i	50µM*	63µM*	-8%[70.6 µM]
COCCN1C(=O)CCc2cc(NC(=O)c3ccccc3C)ccc21	i	-13%	-9%	0%
COc1ccccc1CNC(=O)C1CCCN1Cc1ccc(-c2cc(C)cc(C)c2)cc1 (stereo not drawn)	.	40µM*	40µM*	.
Cc1cc(C)c(CNC(=O)c2nc(-c3cccc(N4CCOCC4)c3)cc3[nH]ccc23)c(=O)[nH]1	i	?	?	0%
COc1cc(OC)cc(C(=O)NC2CCN(c3cc(-c4ccc(F)cc4)[nH]n3)CC2)c1	i	35µM*	?	-22%
SMILES	Luciferase inh	3T3 cytotox	HEK293 tox	NPR1 antag
Cc1cc(NC(=O)c2cc(-c3ccc[nH]3)n[nH]2)ccc1F	?	-7%	-12%	-20%
O=C(NCc1ccccc1Cl)C1CN(C2CCCCC2)C(=O)N1 (stereo not drawn)	.	-24%[138 µM]	-6%[172 µM]	.
COc1ccccc1-c1cccc(CN2CCCC(C(=O)N3CCN(C(C)=O)CC3)C2)c1 (stereo not drawn)	.	-32%	?	.
O=C1Nc2ccccc2CC12CCN(Cc1ccc(F)cc1)C2 (stereo not drawn)	i	-24%[138 µM]	71µM*	0%[70.6 µM]
Cc1ccccc1CN1Cc2nc(-c3c(C)noc3C)ccc2OCC1=O	i	?	?	-1%[70.6 µM]
CCOC(=O)[C@@H]1CN(C(=O)CC(C)(C)C)[C@H]2c3ccccc3O[C@@H]12	.	?	-20%	.
Clc1ccc(-c2noc([C@@H]3Cc4nc[nH]c4CN3CC3CCCCC3)n2)cc1	i	28µM*	50µM*	-15%[70.6 µM]
Cc1noc2c(N3CCNC(=O)C3)cc(-c3cccs3)nc12	i	32µM*	?	4%[70.6 µM]
Cc1ccccc1-c1cccc(CN2CCOC(CCN)C2)c1 (stereo not drawn)	i	20µM*	?	-7%
O=C(Cc1cccc(Cl)c1)N1CCC2(CC1)CCN(Cc1cccs1)c1ccccc1O2	i	?	25µM*	13%
CN1CC(=O)N(C2CCCNCC2)Cc2c1ncnc2N1CCC(O)C1 (stereo not drawn)	.	i	i	.
O=C1NCN(Cc2ccc(Cl)cc2)C12CCN(Cc1cccnc1)CC2	i	?	?	18%
Cc1noc(C)c1[S+](=O)([O-])N1CCCC2(COc3ccccc3C(=O)N2)C1 (stereo not drawn)	i	35µM*	22µM*	?
CC(C)CN1C(=O)COC[C@@H]1[C@H](O)c1ccc(NC(=O)c2ccc3c(c2)OCO3)cc1	63µM*	-12%[138 µM]	-22%[172 µM]	-1%[70.6 µM]
COCCOC1CN(C2CCN(Cc3ccc(F)cc3F)CC2)C12CCCCC2 (stereo not drawn)	.	-23%	?	.
COc1ccc(S(=O)(=O)NC[C@H]2COCc3nc4ccc(C)cc4n32)cc1	i	89µM*	?	?
Cc1ccc(C2Cn3cnc(C(=O)N4CCC(C(=O)NCc5cccc(F)c5)CC4)c3CO2)cc1 (stereo not drawn)	50µM*	-14%	-5%	-6%
C[S+](=O)([O-])N1CCCC1C(=O)N1CCC2(CC1)CC(=O)Nc1ccccc1O2 (stereo not drawn)	.	i	-3%	.
Cc1ccc(-c2cccc(C(=O)N3CCCC(O)(CN4CCCC4)C3)c2)o1 (stereo not drawn)	i	-15%	?	0%
Cc1ccc(-c2cc3c(=O)n(CCNC(=O)c4cc(F)ccc4F)ccn3n2)cc1C	?	?	40µM*	-15%
O=C(NCc1ccc(F)cc1)C1=NOC2CN(C(=O)C3CC3)CC12 (stereo not drawn)	.	4%	i	.
COC(=O)CNC(=O)C1CCCN1C(=O)c1cccc(-c2cccnc2)c1 (stereo not drawn)	.	-20%	?	.
COC1CN(c2ccc(C)cc2)C12CCN(C(=O)COc1ccc(F)cc1)CC2 (stereo not drawn)	i	?	?	-3%
c1cc(-c2nc3c(c(NCCCn4ccnc4)n2)CCNCC3)ccn1	i	2%	i	0%
Cc1cnc(C(=O)N[C@@H]2CCC[C@@H]2C(=O)NCc2ccc(F)cc2)cn1	i	4%	-6%	-8%

High-throughput results: PubChem, National Center for Advancing Translational Sciences (NCATS)
